{"source": "PubChem BioAssay (Tox21)", "key": {"[1]": {"biological_target": "Cytochrome P450 2D6 (Homo sapiens) (UniProt P10635)", "sequence (P10635 whole entry, looked up)": "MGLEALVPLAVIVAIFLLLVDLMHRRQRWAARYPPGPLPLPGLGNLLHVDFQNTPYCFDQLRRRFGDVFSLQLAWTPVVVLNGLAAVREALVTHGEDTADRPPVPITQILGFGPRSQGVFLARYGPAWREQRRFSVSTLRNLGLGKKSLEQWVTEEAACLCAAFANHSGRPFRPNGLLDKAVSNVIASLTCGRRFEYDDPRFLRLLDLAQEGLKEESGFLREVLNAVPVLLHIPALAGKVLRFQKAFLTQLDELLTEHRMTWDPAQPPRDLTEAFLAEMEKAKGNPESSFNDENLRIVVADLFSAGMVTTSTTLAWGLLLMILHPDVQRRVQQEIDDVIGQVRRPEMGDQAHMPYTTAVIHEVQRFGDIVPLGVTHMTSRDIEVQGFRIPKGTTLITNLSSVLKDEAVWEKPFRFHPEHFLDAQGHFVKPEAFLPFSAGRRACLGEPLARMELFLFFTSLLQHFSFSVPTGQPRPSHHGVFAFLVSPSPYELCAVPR", "assay": "Cytochrome P450 Family 2 Subfamily D Member 6 (CYP2D6) small molecule antagonists: luciferase reporter qHTS assay (AID 1671196); note: nearly all actives have a fitted effect of over 50% in size; note: potency is the fitted concentration of half-maximal effect", "procedure,_shortened": "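Luminescence (RLU), read 20 min after detection reagent, indicated CYP2D6 conversion of proluciferin to luciferin during a 1 h NADPH-dependent reaction at room temperature.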"}, "[2]": {"biological_target": "Cytochrome P450 2C19 (Homo sapiens) (UniProt P33261)", "sequence (P33261 whole entry, looked up)": "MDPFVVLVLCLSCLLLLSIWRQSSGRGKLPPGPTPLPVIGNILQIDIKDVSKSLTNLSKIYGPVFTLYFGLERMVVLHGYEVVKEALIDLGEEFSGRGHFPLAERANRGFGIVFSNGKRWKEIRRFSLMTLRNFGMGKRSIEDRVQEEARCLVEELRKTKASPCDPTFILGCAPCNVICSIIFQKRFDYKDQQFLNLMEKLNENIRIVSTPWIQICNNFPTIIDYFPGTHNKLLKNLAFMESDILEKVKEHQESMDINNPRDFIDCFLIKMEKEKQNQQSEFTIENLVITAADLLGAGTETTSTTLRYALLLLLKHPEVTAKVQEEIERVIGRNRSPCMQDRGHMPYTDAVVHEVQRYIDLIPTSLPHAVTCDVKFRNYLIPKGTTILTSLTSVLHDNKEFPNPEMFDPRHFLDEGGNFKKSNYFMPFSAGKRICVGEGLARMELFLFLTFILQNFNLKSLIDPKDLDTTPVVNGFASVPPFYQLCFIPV", "assay": "Cytochrome P450 Family 2 Subfamily C Member 19 (CYP2C19) small molecule antagonists: luciferase reporter qHTS assay (AID 1671197); note: nearly all actives have a fitted effect of over 65% in size; note: potency is the fitted concentration of half-maximal effect", "procedure,_shortened": "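Quantitative high-throughput screen of the Tox21 library using CYP2C19 with proluciferin substrate. Reaction: NADPH regeneration, 37C, 1 h, after 10 min compound preincubation at room temperature. Readout: luminescence.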"}, "[3]": {"biological_target": "Cytochrome P450 2C9 (Homo sapiens) (UniProt P11712)", "sequence (P11712 whole entry, looked up)": "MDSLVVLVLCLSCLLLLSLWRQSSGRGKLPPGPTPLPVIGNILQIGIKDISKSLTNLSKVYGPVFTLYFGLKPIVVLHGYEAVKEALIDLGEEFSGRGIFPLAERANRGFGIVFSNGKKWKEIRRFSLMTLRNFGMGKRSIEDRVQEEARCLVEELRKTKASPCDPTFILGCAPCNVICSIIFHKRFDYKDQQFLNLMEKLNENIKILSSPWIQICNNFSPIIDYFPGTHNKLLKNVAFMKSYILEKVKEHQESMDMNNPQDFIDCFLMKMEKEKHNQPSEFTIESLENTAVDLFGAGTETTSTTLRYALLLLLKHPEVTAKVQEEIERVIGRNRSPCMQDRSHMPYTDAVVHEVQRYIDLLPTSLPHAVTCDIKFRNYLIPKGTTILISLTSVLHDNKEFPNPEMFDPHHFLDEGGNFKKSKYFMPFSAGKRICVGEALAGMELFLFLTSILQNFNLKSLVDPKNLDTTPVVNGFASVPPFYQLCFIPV", "assay": "Cytochrome P450 Family 2 Subfamily C Member 9 (CYP2C9) small molecule antagonists: luciferase reporter qHTS assay (AID 1671198); note: nearly all actives have a fitted effect of over 50% in size; note: potency is the fitted concentration of half-maximal effect", "procedure,_shortened": "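P450-Glo proluciferin substrate with CYP2C9 enzyme; 10 min RT preincubation, then NADPH regeneration 1 h at 37C; luciferin detection reagent 20 min RT, luminescence in relative luminescence units.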"}, "[4]": {"biological_target": "Cytochrome P450 1A2 (Homo sapiens) (UniProt P05177)", "sequence (P05177 whole entry, looked up)": "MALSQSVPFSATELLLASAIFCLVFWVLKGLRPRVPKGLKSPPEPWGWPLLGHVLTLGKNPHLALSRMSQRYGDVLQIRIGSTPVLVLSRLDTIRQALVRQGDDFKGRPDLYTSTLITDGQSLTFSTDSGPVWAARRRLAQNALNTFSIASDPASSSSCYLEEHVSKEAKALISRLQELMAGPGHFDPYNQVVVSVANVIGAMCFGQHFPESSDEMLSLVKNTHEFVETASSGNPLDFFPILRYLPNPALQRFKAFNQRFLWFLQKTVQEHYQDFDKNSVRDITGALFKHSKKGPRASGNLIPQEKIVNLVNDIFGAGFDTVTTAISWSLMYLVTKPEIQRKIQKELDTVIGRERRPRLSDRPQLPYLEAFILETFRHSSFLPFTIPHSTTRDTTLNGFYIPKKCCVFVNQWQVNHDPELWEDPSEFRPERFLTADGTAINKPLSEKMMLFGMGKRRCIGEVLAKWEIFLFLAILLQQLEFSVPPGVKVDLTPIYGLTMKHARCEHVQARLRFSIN", "assay": "Cytochrome P450 Family 1 Subfamily A Member 2 (CYP1A2) small molecule antagonists: luciferase reporter qHTS assay (AID 1671199); note: nearly all actives have a fitted effect of over 50% in size; note: potency is the fitted concentration of half-maximal effect", "procedure,_shortened": "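CYP1A2 turnover of a luminogenic substrate was quantified after 1 h with NADPH regeneration at room temperature. Furafylline served as positive control.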"}, "[5]": {"biological_target": "Voltage-gated inwardly rectifying potassium channel KCNH2 (Homo sapiens) (UniProt Q12809)", "sequence (Q12809 whole entry, looked up)": "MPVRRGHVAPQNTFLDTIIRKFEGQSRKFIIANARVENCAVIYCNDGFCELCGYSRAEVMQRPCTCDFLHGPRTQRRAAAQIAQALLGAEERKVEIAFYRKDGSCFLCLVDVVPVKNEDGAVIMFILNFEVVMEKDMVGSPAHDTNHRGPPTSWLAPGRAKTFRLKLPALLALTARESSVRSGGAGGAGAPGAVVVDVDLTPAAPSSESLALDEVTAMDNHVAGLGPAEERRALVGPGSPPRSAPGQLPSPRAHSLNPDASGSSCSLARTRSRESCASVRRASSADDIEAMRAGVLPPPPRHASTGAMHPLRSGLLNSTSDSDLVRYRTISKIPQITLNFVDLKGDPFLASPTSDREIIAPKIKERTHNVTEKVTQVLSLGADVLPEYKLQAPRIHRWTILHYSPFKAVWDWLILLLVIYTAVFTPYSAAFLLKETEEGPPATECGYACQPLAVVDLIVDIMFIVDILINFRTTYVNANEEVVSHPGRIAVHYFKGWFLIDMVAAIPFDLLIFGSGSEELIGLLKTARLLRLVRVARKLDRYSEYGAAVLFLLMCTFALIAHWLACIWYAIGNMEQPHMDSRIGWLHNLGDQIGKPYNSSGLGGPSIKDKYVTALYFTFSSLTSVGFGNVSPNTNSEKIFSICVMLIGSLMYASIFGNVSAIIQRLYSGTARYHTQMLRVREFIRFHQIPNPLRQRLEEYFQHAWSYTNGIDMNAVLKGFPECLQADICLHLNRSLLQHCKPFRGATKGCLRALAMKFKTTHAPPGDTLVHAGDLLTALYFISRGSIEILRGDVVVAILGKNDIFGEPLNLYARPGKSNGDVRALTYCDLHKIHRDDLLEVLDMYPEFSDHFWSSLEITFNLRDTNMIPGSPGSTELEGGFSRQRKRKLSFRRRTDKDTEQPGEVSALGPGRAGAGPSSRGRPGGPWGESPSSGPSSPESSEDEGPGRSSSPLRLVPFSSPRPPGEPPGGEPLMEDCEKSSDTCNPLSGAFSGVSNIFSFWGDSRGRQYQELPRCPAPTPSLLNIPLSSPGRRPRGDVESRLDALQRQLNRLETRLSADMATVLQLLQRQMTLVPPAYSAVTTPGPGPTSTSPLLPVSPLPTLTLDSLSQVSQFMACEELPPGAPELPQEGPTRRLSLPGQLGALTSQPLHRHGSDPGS", "assay": "Human Ether-a-go-go-Related Gene (hERG) channel small molecule antagonists: fluorescence cell-based qHTS assay (AID 1671200); note: series mostly up to about 77 µM; nearly all actives have a fitted effect of over 50% in size", "procedure,_shortened": "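Thallium flux as potassium surrogate: FluxOR II dye loaded 1 h at room temperature into hERG-expressing U2OS cells, then stimulus buffer added after 10 min. Kinetic 480 nm excitation/540 nm emission read, 2 min.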"}, "[6]": {"biological_target": "Cytochrome P450 3A4 (Homo sapiens) (UniProt P08684)", "sequence (P08684 whole entry, looked up)": "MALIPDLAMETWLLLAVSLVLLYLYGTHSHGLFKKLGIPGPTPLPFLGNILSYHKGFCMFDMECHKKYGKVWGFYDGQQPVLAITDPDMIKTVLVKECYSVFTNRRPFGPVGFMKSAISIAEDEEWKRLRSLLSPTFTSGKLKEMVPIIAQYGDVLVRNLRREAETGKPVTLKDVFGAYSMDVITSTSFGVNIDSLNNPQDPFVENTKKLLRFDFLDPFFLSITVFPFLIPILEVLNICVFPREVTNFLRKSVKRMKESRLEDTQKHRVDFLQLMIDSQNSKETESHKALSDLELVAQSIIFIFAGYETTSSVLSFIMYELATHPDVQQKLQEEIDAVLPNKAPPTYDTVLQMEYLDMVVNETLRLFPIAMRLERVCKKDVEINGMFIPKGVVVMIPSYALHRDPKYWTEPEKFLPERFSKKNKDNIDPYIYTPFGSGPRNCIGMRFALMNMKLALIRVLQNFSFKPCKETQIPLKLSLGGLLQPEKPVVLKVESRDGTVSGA", "assay": "Cytochrome P450 Family 3 Subfamily A Member 4 (CYP3A4) small molecule antagonists: luciferase reporter qHTS assay (AID 1671201); note: nearly all actives have a fitted effect of over 50% in size; note: potency is the fitted concentration of half-maximal effect", "procedure,_shortened": "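Recombinant human CYP3A4 converts a proluciferin substrate to luciferin over 1 h at room temperature after NADPH regeneration solution is added (compound preincubated 10 min); detection reagent stops reaction, luminescence read 20 min later as relative units.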"}}, "note": "“And” between values parts separate entries of the source, which are not always exact repeats. Identical values can stand only once. Inconclusive results are not listed. Entries that show only a call come without a potency. The source holds several records for some structures; these can differ, active in one and inactive in another. The source made the active and inactive calls. Calls come from the whole dose curve; as a rule, active = well fitted curve in the direction sought with a large enough effect in the repeat runs; inconclusive = weak or mixed curves; inactive = no such curve, though single readings can be large; an effect the other way counts as inactive or inconclusive."}
{"compound": "CCC(C)(O)CCCC(C)C", "note": "(configuration not stated)", "values": [{"measurement": "Potency", "setting": "[1]", "result": "inactive"}, {"measurement": "Potency", "setting": "[2]", "result": "inactive"}, {"measurement": "Potency", "setting": "[3]", "result": "inactive"}, {"measurement": "Potency", "setting": "[4]", "result": "inactive"}, {"measurement": "Potency", "setting": "[5]", "result": "inactive"}, {"measurement": "Potency", "setting": "[6]", "result": "inactive"}]}
{"compound": "O=C(c1ccccc1)c1ccc(O)cc1O", "values": [{"measurement": "Potency", "setting": "[1]", "result": "8.12 µM (active) and 20 µM (active)"}, {"measurement": "Potency", "setting": "[2]", "result": "9.11 µM (active) and 22.4 µM (active)"}, {"measurement": "Potency", "setting": "[3]", "result": "57.5 µM (active) and 39.9 µM (active)"}, {"measurement": "Potency", "setting": "[4]", "result": "25.7 µM (active) and 31.7 µM (active)"}, {"measurement": "Potency", "setting": "[5]", "result": "inactive"}, {"measurement": "Potency", "setting": "[6]", "result": "14.4 µM (active) and 25.2 µM (active)"}]}
{"compound": "CCCCC(CC)COC(=O)c1ccc(N(C)C)cc1", "note": "(configuration not stated)", "values": [{"measurement": "Potency", "setting": "[1]", "result": "30.9 µM (active)"}, {"measurement": "Potency", "setting": "[2]", "result": "40.1 µM (active) and 20 µM (active) and 6.92 µM (active)"}, {"measurement": "Potency", "setting": "[3]", "result": "31.9 µM (active) and 17.8 µM (active) and 15.5 µM (active)"}, {"measurement": "Potency", "setting": "[4]", "result": "12.7 µM (active) and 7.1 µM (active) and 4.56 µM (active)"}, {"measurement": "Potency", "setting": "[5]", "result": "inactive"}, {"measurement": "Potency", "setting": "[6]", "result": "inactive"}]}
{"compound": "CCOCCOCCO", "values": [{"measurement": "Potency", "setting": "[1]", "result": "inactive"}, {"measurement": "Potency", "setting": "[2]", "result": "36.6 µM (active) and inactive"}, {"measurement": "Potency", "setting": "[3]", "result": "inactive"}, {"measurement": "Potency", "setting": "[4]", "result": "inactive"}, {"measurement": "Potency", "setting": "[5]", "result": "inactive"}, {"measurement": "Potency", "setting": "[6]", "result": "inactive"}]}
{"compound": "c1ccncc1", "values": [{"measurement": "Potency", "setting": "[1]", "result": "inactive"}, {"measurement": "Potency", "setting": "[2]", "result": "inactive"}, {"measurement": "Potency", "setting": "[3]", "result": "inactive"}, {"measurement": "Potency", "setting": "[4]", "result": "inactive"}, {"measurement": "Potency", "setting": "[5]", "result": "inactive"}, {"measurement": "Potency", "setting": "[6]", "result": "inactive"}]}
{"compound": "CCCCCCCCCC(=O)OC", "values": [{"measurement": "Potency", "setting": "[1]", "result": "inactive"}, {"measurement": "Potency", "setting": "[2]", "result": "inactive"}, {"measurement": "Potency", "setting": "[3]", "result": "inactive"}, {"measurement": "Potency", "setting": "[4]", "result": "inactive"}, {"measurement": "Potency", "setting": "[5]", "result": "inactive"}, {"measurement": "Potency", "setting": "[6]", "result": "inactive"}]}
{"compound": "COc1c(Cl)c(Cl)c(Cl)c(Cl)c1Cl", "values": [{"measurement": "Potency", "setting": "[1]", "result": "inactive"}, {"measurement": "Potency", "setting": "[2]", "result": "inactive"}, {"measurement": "Potency", "setting": "[3]", "result": "inactive"}, {"measurement": "Potency", "setting": "[4]", "result": "28.4 µM (active) and 5.03 µM (active)"}, {"measurement": "Potency", "setting": "[5]", "result": "inactive"}, {"measurement": "Potency", "setting": "[6]", "result": "inactive"}]}
{"compound": "COC(=O)c1ccccc1", "values": [{"measurement": "Potency", "setting": "[1]", "result": "inactive"}, {"measurement": "Potency", "setting": "[2]", "result": "inactive"}, {"measurement": "Potency", "setting": "[3]", "result": "inactive"}, {"measurement": "Potency", "setting": "[4]", "result": "inactive"}, {"measurement": "Potency", "setting": "[5]", "result": "inactive"}, {"measurement": "Potency", "setting": "[6]", "result": "inactive"}]}
{"compound": "Cc1c(C(N)=O)cc([N+](=O)[O-])cc1[N+](=O)[O-]", "values": [{"measurement": "Potency", "setting": "[1]", "result": "inactive"}, {"measurement": "Potency", "setting": "[2]", "result": "inactive"}, {"measurement": "Potency", "setting": "[3]", "result": "inactive"}, {"measurement": "Potency", "setting": "[4]", "result": "inactive"}, {"measurement": "Potency", "setting": "[5]", "result": "inactive"}, {"measurement": "Potency", "setting": "[6]", "result": "inactive"}]}
{"compound": "CC(=O)CC/C=C(\\C)CCC=C(C)C", "values": [{"measurement": "Potency", "setting": "[1]", "result": "inactive"}, {"measurement": "Potency", "setting": "[2]", "result": "inactive and 39.9 µM (active)"}, {"measurement": "Potency", "setting": "[3]", "result": "inactive and 35.6 µM (active)"}, {"measurement": "Potency", "setting": "[4]", "result": "inactive and 39.9 µM (active)"}, {"measurement": "Potency", "setting": "[5]", "result": "inactive"}, {"measurement": "Potency", "setting": "[6]", "result": "inactive and 17.8 µM (active)"}]}
{"compound": "CC1=CCC(C(C)(C)O)CC1", "note": "(configuration not stated)", "values": [{"measurement": "Potency", "setting": "[1]", "result": "inactive"}, {"measurement": "Potency", "setting": "[2]", "result": "inactive"}, {"measurement": "Potency", "setting": "[3]", "result": "inactive"}, {"measurement": "Potency", "setting": "[4]", "result": "inactive"}, {"measurement": "Potency", "setting": "[5]", "result": "inactive"}, {"measurement": "Potency", "setting": "[6]", "result": "inactive"}]}
{"compound": "COC(=O)Nc1nc2ccc(S(=O)c3ccccc3)cc2[nH]1", "note": "(configuration not stated)", "values": [{"measurement": "Potency", "setting": "[1]", "result": "inactive"}, {"measurement": "Potency", "setting": "[2]", "result": "79.6 µM (active) and inactive"}, {"measurement": "Potency", "setting": "[3]", "result": "inactive"}, {"measurement": "Potency", "setting": "[4]", "result": "28.2 µM (active) and 17.4 µM (active)"}, {"measurement": "Potency", "setting": "[5]", "result": "inactive"}, {"measurement": "Potency", "setting": "[6]", "result": "inactive"}]}
{"compound": "O=CCCCC=O", "values": [{"measurement": "Potency", "setting": "[1]", "result": "inactive"}, {"measurement": "Potency", "setting": "[2]", "result": "inactive"}, {"measurement": "Potency", "setting": "[3]", "result": "inactive"}, {"measurement": "Potency", "setting": "[4]", "result": "inactive"}, {"measurement": "Potency", "setting": "[5]", "result": "inactive"}, {"measurement": "Potency", "setting": "[6]", "result": "inactive"}]}
{"compound": "CC(=O)c1ccccn1", "values": [{"measurement": "Potency", "setting": "[1]", "result": "inactive"}, {"measurement": "Potency", "setting": "[2]", "result": "20.2 µM (active) and inactive"}, {"measurement": "Potency", "setting": "[3]", "result": "inactive"}, {"measurement": "Potency", "setting": "[4]", "result": "64 µM (active) and inactive"}, {"measurement": "Potency", "setting": "[5]", "result": "inactive"}, {"measurement": "Potency", "setting": "[6]", "result": "inactive"}]}
{"compound": "CCCCOCCOCCOCCO", "values": [{"measurement": "Potency", "setting": "[1]", "result": "inactive"}, {"measurement": "Potency", "setting": "[2]", "result": "inactive"}, {"measurement": "Potency", "setting": "[3]", "result": "inactive"}, {"measurement": "Potency", "setting": "[5]", "result": "inactive"}, {"measurement": "Potency", "setting": "[6]", "result": "inactive"}]}
{"compound": "C=C(C)C(=O)OCCOC(=O)C(=C)C", "values": [{"measurement": "Potency", "setting": "[1]", "result": "inactive"}, {"measurement": "Potency", "setting": "[2]", "result": "inactive"}, {"measurement": "Potency", "setting": "[3]", "result": "inactive"}, {"measurement": "Potency", "setting": "[4]", "result": "inactive and 35.6 µM (active)"}, {"measurement": "Potency", "setting": "[5]", "result": "inactive"}, {"measurement": "Potency", "setting": "[6]", "result": "inactive"}]}
{"compound": "O=C(c1ccccc1)c1ccccc1O", "values": [{"measurement": "Potency", "setting": "[1]", "result": "40.9 µM (active)"}, {"measurement": "Potency", "setting": "[2]", "result": "3.65 µM (active) and 22.4 µM (active)"}, {"measurement": "Potency", "setting": "[3]", "result": "40.9 µM (active) and 63.3 µM (active)"}, {"measurement": "Potency", "setting": "[4]", "result": "11.5 µM (active) and 15.9 µM (active)"}, {"measurement": "Potency", "setting": "[5]", "result": "inactive"}, {"measurement": "Potency", "setting": "[6]", "result": "inactive"}]}
{"compound": "OC(CCl)CCl", "values": [{"measurement": "Potency", "setting": "[1]", "result": "inactive"}, {"measurement": "Potency", "setting": "[2]", "result": "inactive"}, {"measurement": "Potency", "setting": "[3]", "result": "inactive"}, {"measurement": "Potency", "setting": "[5]", "result": "inactive"}, {"measurement": "Potency", "setting": "[6]", "result": "inactive"}]}
{"compound": "O=C1OC2(c3cc(Br)c(O)c(Br)c3Oc3c2cc(Br)c(O)c3Br)c2c(Cl)c(Cl)c(Cl)c(Cl)c21", "values": [{"measurement": "Potency", "setting": "[1]", "result": "24.2 µM (active)"}, {"measurement": "Potency", "setting": "[2]", "result": "38.4 µM (active)"}, {"measurement": "Potency", "setting": "[3]", "result": "10 µM (active) and 17.2 µM (active)"}, {"measurement": "Potency", "setting": "[4]", "result": "12.6 µM (active)"}, {"measurement": "Potency", "setting": "[5]", "result": "inactive"}, {"measurement": "Potency", "setting": "[6]", "result": "71.1 µM (active) and inactive"}]}
